For some of these results: Entries with a potency or affinity are not part of this list. Activity calls are given as the source filed them. Unless noted, no rule for the calls is given here.
Legend:
[1] = antimalarial activity against Dd2 strain (AID 2302;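 active = growth inhibition above 50% at the single 2 µM test dose, taken to imply half-maximal potency below 2 µM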;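 also: 0% = DMSO untreated growth and 100% = chloroquine plus artemisinin killed control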); conditions: P. falciparum Dd2 in RBCs, LDH growth readout, 72 h; at 2 µM; hits give high values
[2] = human hepatoma cell viability loss – ATP luminescence, cytotoxicity control for P. falciparum antimalarial project, primary screen (AID 2303;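 active = inhibition above 50%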;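 also: 0% = DMSO wells and 100% = digitonin-killed cells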); conditions: HepG2 viability, 24-48 h, at 10 µM, hits give high values
[3] = biological target: L-lactate dehydrogenase (Plasmodium falciparum (isolate CDC / Honduras)) (UniProt Q27743); test: PfLDH activity inhibition – cell lysate, 3D7 strain, counter-screen for P. falciparum growth inhibition project (AID 2304);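 also: 0% = vehicle and 100% = reference inhibitor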; conditions: P. falciparum 3D7 crude extract, LDH APAD/NBT absorbance; at 2 µM; hits give high values
[4] = inhibition of 3D7 malaria parasite growth – strain 3D7 (AID 2306);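 also: 0% = DMSO wells and 100% = chloroquine plus artemisinin control wells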; conditions: P. falciparum 3D7 erythrocytic growth, LDH absorbance, 72 h; at 2 µM; hits give high values
[5] = biological target: Calcium-dependent protein kinase 1 (Plasmodium falciparum (isolate 3D7)) (UniProt P62344); test: PfCDPK1 kinase inhibitors, biochemical, TCAMS library (AID 1159585; cut-off not given, nearly all actives have IC50 up to about 0.98 µM;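 also: inhibitors leave more ATP so luminescence rises with inhibition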); conditions: recombinant PfCDPK1, Kinase-Glo ATP depletion luminescence
[6] = biological target: Plasmodium falciparum protein kinase 6 (PK6, PF3D7_1337100) (UniProt Q8IDW1); test: PfPK6 kinase inhibitors, biochemical, TCAMS library (AID 1159586); conditions: recombinant PfPK6, Kinase-Glo ATP depletion luminescence
[7] = biological target: Protein kinase 7 (PK7), Plasmodium falciparum 3D7 (PF3D7_0213400) (UniProt Q7YTF7); test: inhibition of Plasmodium PK7 catalytic activity – biochemical, TCAMS antimalarial set, Kinase-Glo luminescence (AID 1159587); conditions: recombinant PfPK7, Kinase-Glo ATP depletion luminescence
[8] = biological target: Calcium-dependent protein kinase 4 (Plasmodium falciparum (isolate 3D7)) (UniProt Q8IBS5); test: PfCDPK4 kinase inhibitors, biochemical, TCAMS library (AID 1159588; cut-off not given, nearly all actives have IC50 up to about 0.91 µM); conditions: recombinant PfCDPK4, Kinase-Glo ATP depletion luminescence
Calcium-dependent protein kinase 4 (Plasmodium falciparum (isolate 3D7)), sequence (Q8IBS5 whole entry, looked up): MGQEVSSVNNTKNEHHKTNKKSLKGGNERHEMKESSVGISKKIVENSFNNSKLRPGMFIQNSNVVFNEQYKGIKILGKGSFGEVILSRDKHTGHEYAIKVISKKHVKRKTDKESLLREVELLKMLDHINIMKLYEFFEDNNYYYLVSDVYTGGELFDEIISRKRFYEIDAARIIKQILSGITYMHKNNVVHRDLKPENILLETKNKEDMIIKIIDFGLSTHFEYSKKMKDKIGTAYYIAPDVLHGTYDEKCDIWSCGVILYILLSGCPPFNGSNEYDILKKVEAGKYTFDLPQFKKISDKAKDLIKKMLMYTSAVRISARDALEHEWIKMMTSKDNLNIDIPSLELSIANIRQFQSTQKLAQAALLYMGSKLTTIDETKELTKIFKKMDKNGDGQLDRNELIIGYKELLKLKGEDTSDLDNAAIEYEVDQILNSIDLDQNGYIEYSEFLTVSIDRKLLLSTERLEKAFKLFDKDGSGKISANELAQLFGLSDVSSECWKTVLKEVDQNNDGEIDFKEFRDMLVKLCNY

L-lactate dehydrogenase (Plasmodium falciparum (isolate CDC / Honduras)), sequence (Q27743 whole entry, looked up): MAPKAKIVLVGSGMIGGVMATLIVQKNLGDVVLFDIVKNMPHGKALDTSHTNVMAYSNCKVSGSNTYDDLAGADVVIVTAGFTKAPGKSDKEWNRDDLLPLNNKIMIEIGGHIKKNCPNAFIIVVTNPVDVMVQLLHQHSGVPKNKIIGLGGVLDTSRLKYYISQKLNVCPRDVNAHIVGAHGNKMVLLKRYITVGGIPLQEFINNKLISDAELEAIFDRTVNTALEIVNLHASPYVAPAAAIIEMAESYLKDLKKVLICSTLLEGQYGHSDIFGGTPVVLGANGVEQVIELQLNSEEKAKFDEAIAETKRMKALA
Calcium-dependent protein kinase 1 (Plasmodium falciparum (isolate 3D7)), sequence (P62344 whole entry, looked up): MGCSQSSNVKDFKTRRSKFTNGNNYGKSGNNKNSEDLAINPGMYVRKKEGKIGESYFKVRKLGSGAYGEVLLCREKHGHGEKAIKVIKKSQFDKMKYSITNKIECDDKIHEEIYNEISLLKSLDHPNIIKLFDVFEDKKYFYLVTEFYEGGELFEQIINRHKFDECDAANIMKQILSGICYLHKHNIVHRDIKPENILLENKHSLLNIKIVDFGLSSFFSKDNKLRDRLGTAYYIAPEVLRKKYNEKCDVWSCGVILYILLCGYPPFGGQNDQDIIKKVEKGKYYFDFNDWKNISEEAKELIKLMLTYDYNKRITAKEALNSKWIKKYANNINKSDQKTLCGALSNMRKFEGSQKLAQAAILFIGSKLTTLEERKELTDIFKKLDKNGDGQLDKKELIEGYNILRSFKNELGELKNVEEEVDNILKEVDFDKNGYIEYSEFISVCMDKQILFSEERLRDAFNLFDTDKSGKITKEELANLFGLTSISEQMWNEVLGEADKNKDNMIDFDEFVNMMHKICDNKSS
Protein kinase 7 (PK7), Plasmodium falciparum 3D7 (PF3D7_0213400), sequence (Q7YTF7 1-343): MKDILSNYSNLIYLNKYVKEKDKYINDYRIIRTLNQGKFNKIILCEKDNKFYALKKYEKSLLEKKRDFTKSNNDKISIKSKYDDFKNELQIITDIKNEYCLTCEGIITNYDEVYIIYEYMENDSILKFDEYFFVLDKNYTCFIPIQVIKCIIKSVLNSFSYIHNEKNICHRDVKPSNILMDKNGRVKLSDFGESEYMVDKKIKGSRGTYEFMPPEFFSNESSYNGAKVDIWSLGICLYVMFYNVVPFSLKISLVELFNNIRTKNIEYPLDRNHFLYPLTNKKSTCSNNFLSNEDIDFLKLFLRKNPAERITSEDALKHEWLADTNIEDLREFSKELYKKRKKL
Plasmodium falciparum protein kinase 6 (PK6, PF3D7_1337100), sequence (Q8IDW1 1-305): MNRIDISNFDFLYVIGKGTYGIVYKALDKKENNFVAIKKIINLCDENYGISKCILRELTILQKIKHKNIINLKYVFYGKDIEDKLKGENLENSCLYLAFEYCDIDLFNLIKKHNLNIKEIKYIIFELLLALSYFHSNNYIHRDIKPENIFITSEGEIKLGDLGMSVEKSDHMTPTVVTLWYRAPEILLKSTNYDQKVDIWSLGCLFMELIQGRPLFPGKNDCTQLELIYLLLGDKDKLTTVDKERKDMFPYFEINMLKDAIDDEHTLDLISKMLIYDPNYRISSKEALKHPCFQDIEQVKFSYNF

Cc1cc(N(C)CCN(C)C)nc(Nc2ccc(Br)cc2)n1
active: growth inhibition [4] 97%
inactive: growth inhibition [1] 23% | inhibition [2] 7% | inhibition [3] -1% | outcome [5] | outcome [6] | outcome [7] | outcome [8]

O=C(c1ccc(F)cc1)N1CCOC(CCN2CCC(c3ccccc3)CC2)(c2ccc(Cl)c(Cl)c2)C1 (stereo not drawn)
active: growth inhibition [1] 84% | growth inhibition [4] 88%
inactive: inhibition [2] 29% | inhibition [3] -6% | outcome [5] | outcome [6] | outcome [7] | outcome [8]

Cc1noc(C)c1-c1cccc(CNCc2ccc(-c3cccc(-c4nc5c(C)cccc5[nH]4)c3)cc2)c1
inactive: inhibition [2] 24% | inhibition [3] 7% | outcome [5] | outcome [6] | outcome [7] | outcome [8]
active: growth inhibition [1] 94% | growth inhibition [4] 101%

COC(=O)c1noc(C)c1I
inactive: growth inhibition [1] 2% | inhibition [2] 5% | inhibition [3] -9% | outcome [5] | outcome [6] | outcome [7] | outcome [8]
active: growth inhibition [4] 99%

CCC(C)NS(=O)(=O)c1ccc2nc(Nc3cccc(SC)c3)n(C(C)C(C)C)c2c1 (stereo not drawn)
inactive: inhibition [2] -1% | inhibition [3] 2% | outcome [5] | outcome [6] | outcome [7] | outcome [8]
active: growth inhibition [1] 70% | growth inhibition [4] 94%

CCCN(CCC)CC(O)COc1ccccc1C(=O)Nc1ccccc1 (stereo not drawn)
inactive: inhibition [2] 6% | inhibition [3] -2% | outcome [5] | outcome [6] | outcome [7] | outcome [8]
active: growth inhibition [1] 95% | growth inhibition [4] 92%

Cc1cc(N[C@@H](Cc2ccccc2)C(=O)NC2CCCC2)nc(NCCc2ccc(F)cc2)n1
active: growth inhibition [1] 61% | growth inhibition [4] 100%
inactive: inhibition [2] 21% | inhibition [3] -2% | outcome [5] | outcome [6] | outcome [7] | outcome [8]

Fc1cccc(C=NNc2ccnc3cc(Cl)ccc23)c1
inactive: inhibition [2] 6% | inhibition [3] -7% | outcome [5] | outcome [6] | outcome [7] | outcome [8]
active: growth inhibition [1] 91% | growth inhibition [4] 99%

COc1ccc(CCNCc2cc3c(C(C)(C)C)nn(-c4ccc(Cl)cc4)c3[nH]c2=O)cc1OC
inactive: inhibition [2] 13% | inhibition [3] 5% | outcome [5] | outcome [6] | outcome [7] | outcome [8]
active: growth inhibition [1] 99% | growth inhibition [4] 100%

COc1cc2c(cc1OCCN1CCC(N3CCCCC3)CC1)N(C(=O)/C=C/c1ccccc1OC(F)(F)F)CC2
active: growth inhibition [1] 93% | inhibition [2] 64% | growth inhibition [4] 101%
inactive: inhibition [3] -7% | outcome [5] | outcome [6] | outcome [7] | outcome [8]

COc1ccc2ncc(F)c([C@@H](O)CN3CCC(NCc4ccc5c(c4)NCCS5)CC3)c2n1
inactive: inhibition [3] -3% | outcome [5] | outcome [6] | outcome [7] | outcome [8]
active: growth inhibition [1] 69% | inhibition [2] 77% | growth inhibition [4] 99%

Cc1nc2ccc([N+](=O)[O-])cc2c(=O)n1OCc1ccccc1
inactive: growth inhibition [1] -1% | inhibition [2] 2% | inhibition [3] -2% | outcome [5] | outcome [6] | outcome [7] | outcome [8]
active: growth inhibition [4] 98%

CCCCN(CCCC)C(=O)CC(O)c1cc2c(Cl)cc(Cl)cc2c2cc(C(F)(F)F)ccc12 (stereo not drawn)
active: growth inhibition [1] 68% | growth inhibition [4] 92%
inactive: inhibition [2] -12% | inhibition [3] -2% | outcome [5] | outcome [6] | outcome [7] | outcome [8]

CCCCCCNCc1c(O)ccc2c(CNCCCCCC)c(O)ccc12
inactive: inhibition [2] 22% | inhibition [3] -1% | outcome [5] | outcome [6] | outcome [7] | outcome [8]
active: growth inhibition [1] 100% | growth inhibition [4] 102%

CCOC(=O)C1=C(C)N=c2sc(=Cc3cc(Cl)ccc3O)c(=O)n2C1c1cc(OC)c(OC)cc1Br (stereo not drawn)
active: growth inhibition [1] 76% | growth inhibition [4] 97%
inactive: inhibition [2] 6% | inhibition [3] -2% | outcome [5] | outcome [6] | outcome [7] | outcome [8]

Cc1[nH]c(C)c(-c2ccc(-c3ccccc3Cl)nc2)c(=O)c1Br
inactive: inhibition [2] -2% | inhibition [3] -5% | outcome [5] | outcome [6] | outcome [7] | outcome [8]
active: growth inhibition [1] 96% | growth inhibition [4] 97%

CCOC(=O)c1ccc(NC(=O)Nc2ccc(Cn3ncc(N4CCCNCC4)c(Cl)c3=O)cc2)cc1
inactive: inhibition [2] 2% | inhibition [3] 2% | outcome [5] | outcome [6] | outcome [7] | outcome [8]
active: growth inhibition [1] 58% | growth inhibition [4] 88%

O=C(Nc1ccc(OC2CCN(Cc3ccc(F)cc3)C2)c(Cl)c1)c1ccc(F)cc1 (stereo not drawn)
inactive: inhibition [2] 10% | inhibition [3] -3% | outcome [5] | outcome [6] | outcome [7] | outcome [8]
active: growth inhibition [1] 94% | growth inhibition [4] 96%

CCc1ccc(CN2CCC(NC(=O)c3ccc(-c4ccccc4F)s3)CC2)cc1
inactive: growth inhibition [1] 12% | inhibition [2] 35% | inhibition [3] 2% | outcome [5] | outcome [6] | outcome [7] | outcome [8]
active: growth inhibition [4] 80%

Cc1[nH]c(C)c(-c2ccc(-c3cccc(Cl)c3)nc2)c(=O)c1Br
inactive: inhibition [2] 10% | inhibition [3] 3% | outcome [5] | outcome [6] | outcome [7] | outcome [8]
active: growth inhibition [1] 96% | growth inhibition [4] 96%

O=C(Nc1ccc(C(=O)OCC2CCCCC2)cc1)N[C@@H](Cc1ccc(O)cc1)C(=O)NC1CCN(Cc2ccc(O)cc2)C1 (stereo partly drawn)
active: growth inhibition [4] 91%
inactive: growth inhibition [1] -4% | inhibition [2] 6% | inhibition [3] -1% | outcome [5] | outcome [6] | outcome [7] | outcome [8]

CN1CCCC(CN2CCN(Cc3ccc(-c4ccc(-c5nc6ccc(F)cc6[nH]5)cc4)cc3)CC2)C1 (stereo not drawn)
active: growth inhibition [1] 98% | inhibition [2] 90% | growth inhibition [4] 100%
inactive: inhibition [3] -1% | outcome [5] | outcome [6] | outcome [7] | outcome [8]

c1cc(CNCc2ccc3c(c2)OCO3)cc(-c2cccc(CNc3ccc4ncccc4c3)c2)c1
active: growth inhibition [4] 98%
inactive: growth inhibition [1] 27% | inhibition [2] 18% | inhibition [3] -4% | outcome [5] | outcome [6] | outcome [7] | outcome [8]

COc1ccccc1-n1ccnc1SCC(=O)Nc1cccc(C(F)(F)F)c1
inactive: inhibition [2] 1% | inhibition [3] -2% | outcome [5] | outcome [6] | outcome [7] | outcome [8]
active: growth inhibition [1] 96% | growth inhibition [4] 95%

COc1cc2nc(NCCc3ccccc3)nc(N(C)Cc3ccccc3)c2cc1OC
active: growth inhibition [1] 58% | growth inhibition [4] 96%
inactive: inhibition [2] 31% | inhibition [3] -6% | outcome [5] | outcome [6] | outcome [7] | outcome [8]

O=C(/C=C/c1ccc(Cl)cc1)NCCCCCN1CCCC(C(=O)Nc2ccc(Cl)c(Cl)c2)C1 (stereo not drawn)
active: growth inhibition [4] 96%
inactive: growth inhibition [1] 3% | inhibition [2] 27% | inhibition [3] -3% | outcome [5] | outcome [6] | outcome [7] | outcome [8]

FC(F)(F)c1ccc2nccc(NN=Cc3ccccc3)c2c1
active: growth inhibition [4] 92%
inactive: growth inhibition [1] 2% | inhibition [2] 7% | inhibition [3] -1% | outcome [5] | outcome [6] | outcome [7] | outcome [8]

C=CCN1Cc2c(O)cccc2C(c2ccc(O)c(O)c2)C1 (stereo not drawn)
inactive: growth inhibition [1] 6% | inhibition [2] -5% | inhibition [3] 0% | outcome [5] | outcome [6] | outcome [7] | outcome [8]
active: growth inhibition [4] 97%

COc1ccc2nccc([C@@H](O)CN3CCC(NC(=O)CCC(=O)c4cc(C(C)(C)C)ccc4OC)CC3)c2c1
inactive: inhibition [2] 26% | inhibition [3] -9% | outcome [5] | outcome [6] | outcome [7] | outcome [8]
active: growth inhibition [1] 51% | growth inhibition [4] 94%

Cc1cc(NC(=O)Nc2ccc3nc(C)oc3c2)c2cc(Cl)ccc2n1
active: growth inhibition [1] 57% | growth inhibition [4] 100%
inactive: inhibition [2] -10% | inhibition [3] -2% | outcome [5] | outcome [6] | outcome [7] | outcome [8]

CC(C)(C)c1ccc(CN2CCC(CNC(=O)c3cc(-c4cccc(C(F)(F)F)c4)cs3)C2)cc1 (stereo not drawn)
active: growth inhibition [1] 84% | inhibition [2] 80% | growth inhibition [4] 100%
inactive: inhibition [3] 1% | outcome [5] | outcome [6] | outcome [7] | outcome [8]

O=C(NC1CCC(N2CCN(c3cccc(C(F)(F)F)c3)CC2)CC1)c1cc2ccccc2[nH]1 (stereo not drawn)
active: growth inhibition [4] 99%
inactive: growth inhibition [1] 22% | inhibition [2] 23% | inhibition [3] 0% | outcome [5] | outcome [6] | outcome [7] | outcome [8]

CCC(=O)Nc1nnc(Cc2ccc(OC)c(OC)c2)s1
inactive: growth inhibition [1] 1% | inhibition [2] -4% | inhibition [3] -2% | outcome [5] | outcome [6] | outcome [7] | outcome [8]
active: growth inhibition [4] 93%

CCCCNc1cc(NCCCC)c2c(n1)[nH]c1ccccc12
inactive: inhibition [2] 13% | inhibition [3] -1% | outcome [5] | outcome [6] | outcome [7] | outcome [8]
active: growth inhibition [1] 94% | growth inhibition [4] 100%

CCOc1cc(Br)c(C(C)NC(=O)c2cccc(OC)c2)cc1OCC (stereo not drawn)
active: growth inhibition [4] 90%
inactive: growth inhibition [1] 37% | inhibition [2] -1% | inhibition [3] 3% | outcome [5] | outcome [6] | outcome [7] | outcome [8]

CS(=O)(=O)c1ccc(CNCc2cccc(-c3cccc(-c4nc5ccc(C(F)(F)F)cc5[nH]4)c3)c2)cc1
inactive: inhibition [2] 5% | inhibition [3] 2% | outcome [5] | outcome [6] | outcome [7] | outcome [8]
active: growth inhibition [1] 96% | growth inhibition [4] 103%

CCCCCCC(C)c1cc(OCCN(CC)CC)c2c(c1)OC(C)(C)C=C2c1ccncc1 (stereo not drawn)
inactive: inhibition [2] 14% | inhibition [3] -1% | outcome [5] | outcome [6] | outcome [7] | outcome [8]
active: growth inhibition [1] 71% | growth inhibition [4] 90%

CC(=O)Nc1nc(C(=O)Nc2cccc(-c3cccc(-c4nc5ccccc5[nH]4)c3)c2)cs1
inactive: inhibition [2] 31% | inhibition [3] 0% | outcome [5] | outcome [6] | outcome [7] | outcome [8]
active: growth inhibition [1] 82% | growth inhibition [4] 100%

CNC(=O)CC(=O)NCCc1ccc(Cl)cc1
inactive: growth inhibition [1] 1% | inhibition [2] -7% | inhibition [3] 6% | outcome [5] | outcome [6] | outcome [7] | outcome [8]
active: growth inhibition [4] 99%

CCCc1nc2c(N3CC(NC(=O)/C=C/c4ccccc4)C3)cccc2n1C1CC1
active: growth inhibition [1] 68% | growth inhibition [4] 83%
inactive: inhibition [2] 1% | inhibition [3] 0% | outcome [5] | outcome [6] | outcome [7] | outcome [8]

CN(C(=O)c1ccc(Br)cc1)c1ccccc1[N+](=O)[O-]
inactive: growth inhibition [1] 0% | inhibition [2] 3% | inhibition [3] 2% | outcome [5] | outcome [6] | outcome [7] | outcome [8]
active: growth inhibition [4] 96%

Reference: PubChem BioAssay
